Laboratory results as given in PubChem BioAssay AID1159580 (chemical genetic matrix, 2015).
The campaign covered roughly 5,500 compounds. About 2,000 (36%) were called active. Inconclusive results (about 18%) are left out. The list shows a part of the results. Values without a mark were called inactive. Cut-off read from the data, not from the text of the source: active = normalized growth mostly below about 0.91 (no sharp cut-off); inconclusive = no clear call, values can overlap the other calls; inactive = mostly above about 0.92.

Assay: chemical genetic growth profiling, strain panel (AID 1159580);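 note: tested at 20 µM; growth read once vehicle control cultures reached saturation at 30 °C; 1 = growth at the plate median or of vehicle wells; lower values mean less growth of the strain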
Details: growth OD

COC(=O)[C@@]1(C)CCC[C@]2(C)c3ccc(O)c(C(C)C)c3CCC12 (stereo partly specified)
normalized growth (S. cerevisiae deletion strains, locus YJR066W, strain TOR1, hits give low values): 0.689 (active) | normalized growth (S. cerevisiae deletion strains, locus YKL009W, strain mrt4, hits give low values): 0.859 (active) | normalized growth (S. cerevisiae deletion strains, locus YKL068W, hits give low values): 0.979 | normalized growth (S. cerevisiae deletion strains, locus YKL085W, strain MDH1 (second series), hits give low values): 0.522 (active) | normalized growth (S. cerevisiae deletion strains, locus YKL085W, strain MDH1, hits give low values): 0.522 (active) | normalized growth (S. cerevisiae deletion strains, locus YKL160W, strain elf1, hits give low values): 0.881 (active) | normalized growth (S. cerevisiae deletion strains, locus YKR001C, strain vps1, hits give low values): 0.231 (active) | normalized growth (S. cerevisiae deletion strains, locus YKR026C, strain gcn3, hits give low values): 0.978 | normalized growth (S. cerevisiae deletion strains, locus YKR091W, strain srl3, hits give low values): 0.976 | normalized growth (S. cerevisiae deletion strains, locus YLL001W, strain dnm1, hits give low values): 0.937 | normalized growth (S. cerevisiae deletion strains, locus YLL026W, hits give low values): 0.843 (active) | normalized growth (S. cerevisiae deletion strains, locus YLL041C, strain sdh2, hits give low values): 0.965 | normalized growth (S. cerevisiae deletion strains, locus YLR027C, strain aat2, hits give low values): 0.354 (active) | normalized growth (S. cerevisiae deletion strains, locus YLR039C, strain RIC1, hits give low values): 0.245 (active) | normalized growth (S. cerevisiae deletion strains, locus YLR058C, strain SHM2, hits give low values): 0.661 (active) | normalized growth (S. cerevisiae deletion strains, locus YLR102C, strain apc9, hits give low values): 0.95 | normalized growth (S. cerevisiae deletion strains, locus YLR113W, strain HOG1, hits give low values): 0.284 (active) | normalized growth (S. cerevisiae deletion strains, locus YLR221C, strain rsa3, hits give low values): 0.619 (active) | normalized growth (S. cerevisiae deletion strains, locus YLR258W, strain gsy2, hits give low values): 0.786 (active) | normalized growth (S. cerevisiae deletion strains, locus YLR262C, strain YPT6 (second series), hits give low values): 0.208 (active) | normalized growth (S. cerevisiae deletion strains, locus YLR268W, strain sec22, hits give low values): 0.85 (active) | normalized growth (S. cerevisiae deletion strains, locus YLR320W, strain mms22, hits give low values): 0.695 (active) | normalized growth (S. cerevisiae deletion strains, locus YLR330W, strain CHS5, hits give low values): 0.662 (active) | normalized growth (S. cerevisiae deletion strains, locus YLR342W, strain FKS1 (second series), hits give low values): 0.42 (active) | normalized growth (S. cerevisiae deletion strains, locus YLR342W, strain FKS1, hits give low values): 0.596 (active) | normalized growth (S. cerevisiae deletion strains, locus YLR357W, strain rsc2, hits give low values): 1 | normalized growth (S. cerevisiae deletion strains, locus YLR370C, strain arc18, hits give low values): 1.01 | normalized growth (S. cerevisiae deletion strains, locus YLR371W, strain rom2, hits give low values): 0.444 (active) | normalized growth (S. cerevisiae deletion strains, locus YLR384C, strain iki3, hits give low values): 0.998 | normalized growth (S. cerevisiae deletion strains, locus YLR418C, strain cdc73, hits give low values): 0.297 (active) | normalized growth (S. cerevisiae deletion strains, locus YML016C, strain PPZ1, hits give low values): 0.889 (active) | normalized growth (S. cerevisiae deletion strains, locus YML032C, strain rad52, hits give low values): 0.732 (active) | normalized growth (S. cerevisiae deletion strains, locus YML120C, strain ndi1, hits give low values): 0.222 (active) | normalized growth (S. cerevisiae deletion strains, locus YML124C, strain tub3, hits give low values): 0.922 (active) | normalized growth (S. cerevisiae deletion strains, locus YMR058W, strain fet3, hits give low values): 0.919 | normalized growth (S. cerevisiae deletion strains, locus YMR078C, strain ctf18, hits give low values): 0.96 | normalized growth (S. cerevisiae deletion strains, locus YMR125W, strain sto1, hits give low values): 0.959 | normalized growth (S. cerevisiae deletion strains, locus YMR129W, hits give low values): 0.96 | normalized growth (S. cerevisiae deletion strains, locus YMR205C, strain PFK2, hits give low values): 0.649 (active) | normalized growth (S. cerevisiae deletion strains, locus YMR223W, strain ubp8, hits give low values): 0.828 (active) | normalized growth (S. cerevisiae deletion strains, locus YMR231W, strain pep5, hits give low values): 0.996 | normalized growth (S. cerevisiae deletion strains, locus YMR263W, strain SAP30, hits give low values): 0.657 (active) | normalized growth (S. cerevisiae deletion strains, locus YMR307W, strain GAS1, hits give low values): 0.509 (active) | normalized growth (S. cerevisiae deletion strains, locus YNL067W, strain RPL9B, hits give low values): 0.903 | normalized growth (S. cerevisiae deletion strains, locus YNL071W, strain lat1, hits give low values): 0.684 (active) | normalized growth (S. cerevisiae deletion strains, locus YNL153C, strain GIM3, hits give low values): 0.788 (active) | normalized growth (S. cerevisiae deletion strains, locus YNL183C, strain NPR1, hits give low values): 0.715 (active) | normalized growth (S. cerevisiae deletion strains, locus YNL209W, strain ssb2, hits give low values): 0.856 (active) | normalized growth (S. cerevisiae deletion strains, locus YNL233W, strain BNI4, hits give low values): 0.563 (active) | normalized growth (S. cerevisiae deletion strains, locus YNL248C, strain rpa49, hits give low values): 0.916 | normalized growth (S. cerevisiae deletion strains, locus YNL250W, strain rad50, hits give low values): 0.934 | normalized growth (S. cerevisiae deletion strains, locus YNL271C, strain bni1, hits give low values): 0.971 | normalized growth (S. cerevisiae deletion strains, locus YNL298W, strain CLA4, hits give low values): 0.883 (active) | normalized growth (S. cerevisiae deletion strains, locus YNL307C, strain MCK1, hits give low values): 0.502 (active) | normalized growth (S. cerevisiae deletion strains, locus YNL322C, strain KRE1 (second series), hits give low values): 0.985 | normalized growth (S. cerevisiae deletion strains, locus YNR049C, strain mso1, hits give low values): 0.964 | normalized growth (S. cerevisiae deletion strains, locus YNR052C, strain pop2, hits give low values): 0.629 (active) | normalized growth (S. cerevisiae deletion strains, locus YOL012C, strain htz1): 0.967 | normalized growth (S. cerevisiae deletion strains, locus YOL147C, strain pex11, hits give low values): 0.681 (active) | normalized growth (S. cerevisiae deletion strains, locus YOR001W, strain rrp6, hits give low values): 0.636 (active) | normalized growth (S. cerevisiae deletion strains, locus YOR061W, strain CKA2, hits give low values): 0.859 (active) | normalized growth (S. cerevisiae deletion strains, locus YOR069W, strain VPS5, hits give low values): 0.854 (active) | normalized growth (S. cerevisiae deletion strains, locus YOR070C, strain gyp1, hits give low values): 0.693 (active) | normalized growth (S. cerevisiae deletion strains, locus YOR080W, strain dia2, hits give low values): 0.715 (active) | normalized growth (S. cerevisiae deletion strains, locus YOR083W, strain WHI5, hits give low values): 0.835 (active) | normalized growth (S. cerevisiae deletion strains, locus YOR106W, strain vam3, hits give low values): 0.373 (active) | normalized growth (S. cerevisiae deletion strains, locus YOR136W, strain idh2, hits give low values): 0.929 | normalized growth (S. cerevisiae deletion strains, locus YOR144C, strain elg1, hits give low values): 0.711 (active) | normalized growth (S. cerevisiae deletion strains, locus YOR184W, strain ser1, hits give low values): 0.355 (active) | normalized growth (S. cerevisiae deletion strains, locus YOR231W, strain MKK1, hits give low values): 0.575 (active) | normalized growth (S. cerevisiae deletion strains, locus YOR265W, strain rbl2, hits give low values): 0.741 (active) | normalized growth (S. cerevisiae deletion strains, locus YOR270C, strain vph1, hits give low values): 0.612 (active) | normalized growth (S. cerevisiae deletion strains, locus YOR290C, strain snf2, hits give low values): 0.776 (active) | normalized growth (S. cerevisiae deletion strains, locus YOR316C, strain cot1, hits give low values): 0.984 | normalized growth (S. cerevisiae deletion strains, locus YPL051W, strain arl3, hits give low values): 0.539 (active) | normalized growth (S. cerevisiae deletion strains, locus YPL055C, strain LGE1, hits give low values): 0.403 (active) | normalized growth (S. cerevisiae deletion strains, locus YPL078C, strain atp4, hits give low values): 0.924 | normalized growth (S. cerevisiae deletion strains, locus YPL106C, strain sse1, hits give low values): 0.505 (active) | normalized growth (S. cerevisiae deletion strains, locus YPL240C, strain hsp82, hits give low values): 0.697 (active) | normalized growth (S. cerevisiae deletion strains, locus YPL256C, strain CLN2, hits give low values): 0.682 (active) | normalized growth (S. cerevisiae deletion strains, locus YPR119W, strain clb2, hits give low values): 0.799 (active) | normalized growth (S. cerevisiae deletion strains, locus YPR141C, strain kar3, hits give low values): 0.987 | normalized growth (S. cerevisiae deletion strains, locus YPR163C, strain tif3, hits give low values): 0.817 (active) | normalized growth (S. cerevisiae deletion strains, locus YPR167C, strain met16, hits give low values): 0.773 (active) | normalized growth (S. cerevisiae deletion strains, strain wtn01, hits give low values): 0.812 (active) | normalized growth (S. cerevisiae strains, strain wild type, hits give low values): 0.458 (active)
